Measured values reported in PubChem BioAssay (EPA / NIEHS).
Activity calls are given as the source filed them. How the source made its calls: active means hit-call score of the fitted dose curve at least 0.9, where 1 is the maximum; inactive means score below 0.9.

Legend:
[1] = ATG_GRE_CIS: Attagene CIS-FACTORIAL HepG2 Assay for human Glucocorticoid Response Elements (GRE) (AID 2282947); conditions: HepG2 GRE cis-reporter, Attagene multiplex mRNA; actives raise or lower the signal
In short: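 Endogenous transcription factor activity is read through cis-element reporter constructs transiently transfected into HepG2 cells. After 24 h treatment, labelled RT-PCR products are resolved by capillary electrophoresis; DMSO sets baseline for bidirectional curve fitting.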

[2] = ATG_ISRE_CIS: Attagene CIS-FACTORIAL HepG2 Assay for human Interferon Regulatory Factor 1 (IRF1) binding to an Interferon-Stimulated Response Element (ISRE) (AID 2282948); conditions: HepG2 ISRE cis-reporter (Attagene), mRNA transcription readout; actives raise or lower the signal
In short: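 Quantitation relies on labelled RT-PCR fragments separated by capillary electrophoresis. Human HepG2 cells bearing cis-promoter reporter constructs were treated 24 h; DMSO served as baseline for bidirectional fitting.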

[3] = ATG_M_32_CIS: Attagene CIS-FACTORIAL HepG2 Assay for M32 Transcription Factor (Internal Marker) (AID 2282949); conditions: HepG2 Attagene cis-factorial M32 reporter, mRNA; actives raise or lower the signal;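 further: background control marker of the multiplexed CIS panel rather than a real target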
In short: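 Following 24 h chemical exposure of HepG2 cells transiently expressing cis-promoter reporter constructs, reporter transcript levels were determined by RT-PCR with fluorescent labelling and capillary electrophoresis, then fitted bidirectionally against DMSO.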

[4] = ATG_M_06_CIS: Attagene CIS-FACTORIAL HepG2 Assay for M06 Transcription Factor (Internal Marker) (AID 2282950); conditions: HepG2 Attagene CIS-FACTORIAL M06 internal marker reporter; actives raise or lower the signal
In short: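 Steps: transfect HepG2 with multiplexed cis-element reporter constructs; dose chemical 24 h; extract RNA with DNase treatment; reverse-transcribe, PCR-amplify, 6-FAM label, HpaI digest; separate fragments by capillary electrophoresis. Activity fitted both directions versus DMSO.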

[5] = biological target: Hypoxia-inducible factor 1-alpha (Homo sapiens) (UniProt Q16665); assay: ATG_HIF1a_CIS: Attagene CIS-FACTORIAL HepG2 Assay for human Hypoxia Inducible Factor 1 (HIF1A) (AID 2282951); conditions: HepG2 Attagene cis-factorial HIF1a reporter transcription; actives raise or lower the signal
In short: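 Cis-element reporter constructs were transiently transfected into HepG2 cells, which were treated for 24 h; reporter RNA was reverse-transcribed, amplified, labelled and resolved by capillary electrophoresis.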

[6] = biological target: Hepatocyte nuclear factor 6 (Homo sapiens) (UniProt Q9UBC0); assay: ATG_HNF6_CIS: Attagene CIS-FACTORIAL HepG2 Assay for human Hepatocyte Nuclear Factor 6 (HNF6) (AID 2282952); conditions: HepG2 Attagene cis-factorial HNF6 reporter transcription; actives raise or lower the signal
In short: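 Multiplexed mRNA reporter assay in transfected HepG2; 24 h dosing; RT-PCR plus capillary electrophoresis fluorescence; DMSO-referenced bidirectional curve fitting.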

[7] = biological target: Heat shock factor protein 1 (Homo sapiens) (UniProt Q00613); assay: ATG_HSE_CIS: Attagene CIS-FACTORIAL HepG2 Assay for human Heat Shock Transcription Factor 1 (HSE) (AID 2282953); conditions: HepG2 HSE cis-reporter, Attagene RNA transcription; actives raise or lower the signal
In short: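 Cells were transfected with cis-element-driven reporter constructs, dosed for 24 h, then total RNA was reverse-transcribed and reporter cDNA amplified, FAM-labelled and digested with HpaI. Fragments were resolved by capillary electrophoresis; gain or loss was fitted against DMSO.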

[8] = ATG_MRE_CIS: Attagene CIS-FACTORIAL HepG2 Assay for human Metal Responsive Element (MRE) (AID 2282954); conditions: HepG2 MRE cis-reporter transcription, Attagene multiplex; actives raise or lower the signal
In short: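 Fluorescent reporter fragments separated by capillary electrophoresis give mRNA induction for the MRE unit after 24 h treatment of transfected HepG2 cells. Endogenous transcription-factor activity is read; DMSO serves as negative control and baseline.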

[9] = ATG_PBREM_CIS: Attagene CIS-FACTORIAL HepG2 Assay for human Phenobarbital-responsive Enhancer Module (PBREM) (AID 2282955); conditions: HepG2 PBREM cis-reporter, Attagene multiplexed transcription; actives raise or lower the signal
In short: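 Multiplexed cis-reporter readout in human hepatoma HepG2 cells; PBREM-regulated transcript quantified after 24 h exposure by fluorescent RT-PCR fragment analysis. Signal changes up or down fitted relative to DMSO.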

[10] = biological target: Paired box protein Pax-6 (Homo sapiens) (UniProt P26367); assay: ATG_Pax6_CIS: Attagene CIS-FACTORIAL HepG2 Assay for human Paired Box 6 (PAX6) (AID 2282956); conditions: HepG2 CIS-FACTORIAL PAX6 reporter transcription, RNA readout; actives raise or lower the signal
In short: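 After twenty-four hours of chemical exposure, transfected HepG2 cells are harvested for RNA. Cis-promoter reporter transcripts are amplified, fluorescently labelled and sized by capillary electrophoresis, with gain and loss of signal scored against DMSO.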

[11] = ATG_PXRE_CIS: Attagene CIS-FACTORIAL HepG2 Assay for human Pregnane X Receptor Element (PXRE) (AID 2282957); conditions: HepG2 Attagene CIS-FACTORIAL PXRE reporter, mRNA; actives raise or lower the signal
In short: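 Cells: HepG2, transiently transfected reporter units under cis promoter control. Exposure: 24 h. Detection: reporter mRNA via RT-PCR/CE fluorescence; bidirectional fitting, DMSO-referenced.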

[12] = ATG_PPRE_CIS: Attagene CIS-FACTORIAL HepG2 Assay for human Peroxisome Proliferator-activated Response Element (PPRE) (AID 2282958); conditions: HepG2 PPRE cis-element reporter, Attagene transcription factor profiling; actives raise or lower the signal
In short: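 DMSO served as negative control and baseline for bidirectional curve fitting. Signal came from PPRE-regulated reporter mRNA in HepG2 cells, measured 24 h post-dosing by RT-PCR, 6-FAM primer extension and capillary electrophoresis.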

[13] = ATG_Sox_CIS: Attagene CIS-FACTORIAL HepG2 Assay for human SRY-box transcription factor (SOX) (AID 2282960); conditions: HepG2 Attagene cis-factorial SOX reporter, mRNA; actives raise or lower the signal
In short: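 Fluorescence-labelled cDNA fragments from reporter transcripts, sized by CE, give the signal. Cells: HepG2, transiently transfected with cis-regulated reporter units. Exposure 24 h; DMSO negative control; bidirectional curve fitting.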

[14] = biological target: Transcription factor Sp1 (Homo sapiens) (UniProt P08047); assay: ATG_Sp1_CIS: Attagene CIS-FACTORIAL HepG2 Assay for human Specificity Protein 1 (Sp1) (AID 2282961); conditions: HepG2 Sp1 cis-reporter transcription, actives raise or lower the signal
In short: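 Chemicals are dosed onto HepG2 cells transfected with multiple cis-promoter reporter constructs, and after 24 h reporter RNA is reverse-transcribed, PCR-amplified and resolved by capillary electrophoresis for fluorescence quantitation; activity is scored up or down against DMSO.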

[15] = ATG_SREBP_CIS: Attagene CIS-FACTORIAL HepG2 Assay for human Sterol Regulatory Element Binding (SREBP) (AID 2282962); conditions: HepG2 Attagene cis-factorial SREBP reporter, mRNA; actives raise or lower the signal
In short: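 Twenty-four hours after chemical dosing of transfected HepG2 cultures, reporter RNA was converted to cDNA, amplified, end-labelled with 6-FAM and resolved by capillary electrophoresis. Responses were fitted relative to DMSO.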

[16] = biological target: Signal transducer and activator of transcription 3 (Homo sapiens) (UniProt P40763); assay: ATG_STAT3_CIS: Attagene CIS-FACTORIAL HepG2 Assay for human Signal Transducer and Activator of Transcription 3 (STAT3) (AID 2282963); conditions: HepG2, Attagene cis-factorial STAT3 reporter transcription; actives raise or lower the signal
In short: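 Values derive from bidirectional fits relative to DMSO of reporter mRNA levels, measured by RT-PCR with capillary electrophoresis, in HepG2 cells carrying transiently transfected cis-regulated reporter units and exposed 24 h.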

[17] = ATG_TA_CIS: Attagene CIS-FACTORIAL HepG2 Assay for human TA Basal Promoter (AID 2282964); conditions: HepG2 Attagene CIS-factorial TA basal promoter reporter; actives raise or lower the signal
In short: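 Steps: transfect HepG2 with MRTUs; dose 24 h; isolate RNA, DNase-treat, reverse-transcribe; PCR and FAM-label reporter cDNA; digest with HpaI 2h at 37 C; run capillary electrophoresis. Activity fitted both directions against DMSO.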

[18] = ATG_TCF_b_cat_CIS: Attagene CIS-FACTORIAL HepG2 Assay for human T-Cell-Factor with beta-catenin (TCF/b-cat) (AID 2282965); conditions: HepG2 TCF/beta-catenin cis-reporter transcription, actives raise or lower the signal
In short: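 Cells of the HepG2 line carry transiently transfected reporter units whose promoters respond to endogenous factors. Twenty-four hours post-dosing, reporter mRNA induction is measured by fluorescent RT-PCR and capillary electrophoresis, with DMSO as baseline.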

[19] = ATG_RORE_CIS: Attagene CIS-FACTORIAL HepG2 Assay for human RAR-related Orphan Receptor Element (RORE) (AID 2282959); conditions: HepG2 Attagene cis-factorial RORE reporter, mRNA; actives raise or lower the signal
In short: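 Transfect HepG2 with MRTUs; treat 24 h; extract RNA; RT with oligo(dT); PCR with reporter-specific primers; 6-FAM primer extension; HpaI digest 2 h at 37 C; capillary electrophoresis. Fit vs DMSO, bidirectional.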

Measured: AC50

Transcription factor Sp1 (Homo sapiens), sequence (P08047 whole entry, looked up): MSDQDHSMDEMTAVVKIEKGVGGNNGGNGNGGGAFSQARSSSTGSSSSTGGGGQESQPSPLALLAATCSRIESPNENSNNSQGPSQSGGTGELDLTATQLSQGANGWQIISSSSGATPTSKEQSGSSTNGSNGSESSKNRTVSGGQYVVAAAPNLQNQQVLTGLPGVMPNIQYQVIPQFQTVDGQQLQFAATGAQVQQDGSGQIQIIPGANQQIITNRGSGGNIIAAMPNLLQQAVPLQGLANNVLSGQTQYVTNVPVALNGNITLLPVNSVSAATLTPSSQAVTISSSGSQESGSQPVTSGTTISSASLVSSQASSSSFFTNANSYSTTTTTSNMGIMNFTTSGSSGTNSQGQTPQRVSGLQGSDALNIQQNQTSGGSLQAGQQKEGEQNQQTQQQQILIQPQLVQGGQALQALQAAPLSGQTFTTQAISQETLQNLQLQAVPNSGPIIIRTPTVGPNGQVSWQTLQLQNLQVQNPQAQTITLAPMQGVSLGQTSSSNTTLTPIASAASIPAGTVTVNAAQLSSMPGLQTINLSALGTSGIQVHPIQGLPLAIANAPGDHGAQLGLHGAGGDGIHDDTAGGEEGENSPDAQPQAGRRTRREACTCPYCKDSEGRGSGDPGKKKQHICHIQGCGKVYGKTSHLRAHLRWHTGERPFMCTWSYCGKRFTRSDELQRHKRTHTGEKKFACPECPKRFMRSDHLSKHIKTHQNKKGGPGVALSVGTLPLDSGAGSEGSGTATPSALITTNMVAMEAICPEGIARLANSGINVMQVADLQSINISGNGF
Hypoxia-inducible factor 1-alpha (Homo sapiens), sequence (Q16665 whole entry, looked up): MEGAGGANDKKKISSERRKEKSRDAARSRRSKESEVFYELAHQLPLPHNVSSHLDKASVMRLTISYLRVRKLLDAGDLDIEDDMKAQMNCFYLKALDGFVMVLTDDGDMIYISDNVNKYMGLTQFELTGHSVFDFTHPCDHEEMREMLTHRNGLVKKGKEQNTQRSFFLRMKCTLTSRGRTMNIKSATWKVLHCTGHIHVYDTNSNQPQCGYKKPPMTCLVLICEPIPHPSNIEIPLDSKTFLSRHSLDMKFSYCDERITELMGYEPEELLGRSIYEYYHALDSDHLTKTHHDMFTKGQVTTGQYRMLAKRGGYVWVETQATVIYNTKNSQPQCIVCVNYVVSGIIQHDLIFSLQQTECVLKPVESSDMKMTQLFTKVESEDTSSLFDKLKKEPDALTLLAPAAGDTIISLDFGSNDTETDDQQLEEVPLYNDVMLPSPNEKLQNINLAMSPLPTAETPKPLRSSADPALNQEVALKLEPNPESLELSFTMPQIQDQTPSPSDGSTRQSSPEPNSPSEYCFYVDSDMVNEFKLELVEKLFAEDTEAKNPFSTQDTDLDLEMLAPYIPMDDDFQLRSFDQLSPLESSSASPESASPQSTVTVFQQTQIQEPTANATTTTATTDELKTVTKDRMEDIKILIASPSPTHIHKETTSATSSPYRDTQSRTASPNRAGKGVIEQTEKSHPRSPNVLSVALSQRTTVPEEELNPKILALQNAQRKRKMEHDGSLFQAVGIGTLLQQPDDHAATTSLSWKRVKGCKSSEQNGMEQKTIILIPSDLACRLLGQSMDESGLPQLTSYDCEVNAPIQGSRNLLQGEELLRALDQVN
Paired box protein Pax-6 (Homo sapiens), sequence (P26367 whole entry, looked up): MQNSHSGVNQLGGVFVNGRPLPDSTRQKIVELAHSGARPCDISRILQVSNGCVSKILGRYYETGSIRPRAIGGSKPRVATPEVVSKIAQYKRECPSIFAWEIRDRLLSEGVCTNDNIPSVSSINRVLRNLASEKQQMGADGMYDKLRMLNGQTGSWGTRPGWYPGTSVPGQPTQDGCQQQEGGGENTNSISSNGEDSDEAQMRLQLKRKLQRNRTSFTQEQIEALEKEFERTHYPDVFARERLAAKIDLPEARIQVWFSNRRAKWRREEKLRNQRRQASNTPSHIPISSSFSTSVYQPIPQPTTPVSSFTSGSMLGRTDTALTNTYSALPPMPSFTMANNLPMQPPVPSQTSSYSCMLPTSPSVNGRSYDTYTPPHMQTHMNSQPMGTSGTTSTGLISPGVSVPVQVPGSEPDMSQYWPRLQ
Heat shock factor protein 1 (Homo sapiens), sequence (Q00613 whole entry, looked up, the tested form may be a part): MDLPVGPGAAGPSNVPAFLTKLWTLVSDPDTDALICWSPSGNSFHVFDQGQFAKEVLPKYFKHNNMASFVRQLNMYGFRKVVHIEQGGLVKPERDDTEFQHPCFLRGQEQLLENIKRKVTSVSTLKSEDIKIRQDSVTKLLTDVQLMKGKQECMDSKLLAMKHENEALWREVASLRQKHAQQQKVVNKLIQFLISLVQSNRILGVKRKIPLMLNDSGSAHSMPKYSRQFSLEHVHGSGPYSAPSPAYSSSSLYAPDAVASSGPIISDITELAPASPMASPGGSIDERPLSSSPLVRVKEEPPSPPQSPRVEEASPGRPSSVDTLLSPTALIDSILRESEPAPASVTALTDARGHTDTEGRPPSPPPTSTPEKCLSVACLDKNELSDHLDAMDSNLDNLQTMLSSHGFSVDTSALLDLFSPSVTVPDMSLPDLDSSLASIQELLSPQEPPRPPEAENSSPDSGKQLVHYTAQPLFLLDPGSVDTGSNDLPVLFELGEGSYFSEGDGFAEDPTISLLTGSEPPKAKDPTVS
Hepatocyte nuclear factor 6 (Homo sapiens), sequence (Q9UBC0 whole entry, looked up): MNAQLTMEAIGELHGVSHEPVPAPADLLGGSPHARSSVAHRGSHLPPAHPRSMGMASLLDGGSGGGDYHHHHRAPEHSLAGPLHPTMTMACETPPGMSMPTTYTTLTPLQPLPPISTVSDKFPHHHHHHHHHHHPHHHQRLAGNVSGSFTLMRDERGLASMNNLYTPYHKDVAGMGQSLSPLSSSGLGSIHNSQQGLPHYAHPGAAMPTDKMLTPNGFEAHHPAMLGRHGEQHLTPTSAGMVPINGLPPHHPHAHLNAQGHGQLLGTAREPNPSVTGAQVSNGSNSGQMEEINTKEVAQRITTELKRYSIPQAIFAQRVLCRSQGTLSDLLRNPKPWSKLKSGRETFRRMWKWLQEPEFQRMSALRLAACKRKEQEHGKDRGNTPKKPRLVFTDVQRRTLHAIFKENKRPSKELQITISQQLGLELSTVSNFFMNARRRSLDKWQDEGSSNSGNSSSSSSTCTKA
Signal transducer and activator of transcription 3 (Homo sapiens), sequence (P40763 whole entry, looked up): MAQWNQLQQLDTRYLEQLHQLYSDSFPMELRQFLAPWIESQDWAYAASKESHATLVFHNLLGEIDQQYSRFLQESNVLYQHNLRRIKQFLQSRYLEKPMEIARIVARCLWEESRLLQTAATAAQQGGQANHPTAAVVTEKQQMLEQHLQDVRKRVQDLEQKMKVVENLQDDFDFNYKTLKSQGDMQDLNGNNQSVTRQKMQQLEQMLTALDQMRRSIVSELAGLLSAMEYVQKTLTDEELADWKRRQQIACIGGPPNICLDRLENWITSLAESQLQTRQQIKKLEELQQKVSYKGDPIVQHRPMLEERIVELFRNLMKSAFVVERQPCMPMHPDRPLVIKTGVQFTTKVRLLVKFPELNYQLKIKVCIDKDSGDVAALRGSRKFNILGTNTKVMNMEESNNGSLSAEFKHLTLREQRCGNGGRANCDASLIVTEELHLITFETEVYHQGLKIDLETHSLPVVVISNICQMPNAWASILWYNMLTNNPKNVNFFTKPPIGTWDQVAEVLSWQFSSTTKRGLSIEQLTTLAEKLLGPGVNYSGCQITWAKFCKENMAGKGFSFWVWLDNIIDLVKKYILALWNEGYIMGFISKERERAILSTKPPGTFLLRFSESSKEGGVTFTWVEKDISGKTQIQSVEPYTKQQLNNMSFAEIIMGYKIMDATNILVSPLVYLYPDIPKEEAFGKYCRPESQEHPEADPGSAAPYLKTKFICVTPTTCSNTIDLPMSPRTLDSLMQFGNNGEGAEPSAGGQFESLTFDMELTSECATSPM

NC(=O)Nc1ccc(Cl)cc1
not listed: [19]
inactive: all other assays above

O=[N+]([O-])c1cc(C(F)(F)F)ccc1Cl
active: [11] 12.7 µM
not listed: [12]
inactive: all other assays above

OC1OC[C@@H](O)[C@H](O)[C@H]1O (stereo not given in full)
not listed: [12] | [15]
inactive: all other assays above

O=C(Cl)c1cccc(C(=O)Cl)c1
not listed: [11]
inactive: all other assays above

CCCCCCCCCCN
not listed: [12]
inactive: all other assays above

CC(=O)O[C@H](CC(=O)[O-])C[N+](C)(C)C
not listed: [9]
inactive: all other assays above

O=S(=O)(O)c1cccc2c(S(=O)(=O)O)cccc12
not listed: [12] | [19]
inactive: all other assays above

O=C(O)c1cccc(C(F)(F)F)c1
not listed: [17] | [19]
inactive: all other assays above

CC(C)(COC(=O)c1ccccc1)COC(=O)c1ccccc1
active: [5] 47.2 µM | [11] 34.7 µM
not listed: [19]
inactive: all other assays above

O=C(O)c1cn(-c2ccc(F)cc2)c2cc(N3CCNCC3)c(F)cc2c1=O
not listed: [9] | [16]
inactive: all other assays above

CCOC(=S)SSC(=S)OCC
active: [7] 157 µM
inactive: all other assays above

CC(C)CCCCCCCOC(=O)c1ccc(C(=O)OCCCCCCCC(C)C)c(C(=O)OCCCCCCCC(C)C)c1
not listed: [11] | [17] | [19]
inactive: all other assays above

O=C(Oc1ccccc1)c1ccc(O)cc1
active: [5] 176 µM
not listed: [9]
inactive: all other assays above

C=C[C@@H](C)CCC=C(C)C
not listed: [9] | [16] | [18]
inactive: all other assays above

CCC/C=C/C=O
active: [11] 11.2 µM
not listed: [18]
inactive: all other assays above

CCCCCC(=O)OCCc1ccccc1
not listed: [12] | [17]
inactive: all other assays above
